Compounds with a hit are over-represented: about 2.2% of the library has one in this group of screens.
Statin myotox sup: suppressors of statin myotoxicity in C2C12 myotubes, primary screen, cell-based, single point, plate reader; C2C12 myotubes + simvastatin, ATP luminescence, 48 h; scaled: DMSO 0, geranylgeraniol control 100; rescue of ATP level, % at 7.49 µM; 330,000 tested, 0.78% active;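 active = mean ATP rescue above about 67%, or every replicate alone reaching that limit, limit read from the data, passing the limit was not always enough; inconclusive = no clear call, values can overlap the other calls; inactive = mean under the limit and some replicate under it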;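 also: myotubes were challenged with 10 µM simvastatin during compound exposure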
miR-122 sensor: miR-122 Renilla sensor signal increase in Huh7, primary screen, miR-122 inhibitor project, cell-based, single point, plate reader; Huh7 miR-122 Renilla luciferase sensor, 48 h; neutral wells = 0, positive control = 100; activation (reporter increase), % at 12.5 µM; 340,000 tested, 0.3% active; AID 602342, 2012;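 active = mean replicate activation score at least 90 and every replicate individually at or above 90; inconclusive = only one of the two criteria met; inactive = neither criterion met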;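 also: higher luciferase means less miR-122 activity so hits act as miR-122 inhibitors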
PGC1a acetyl inh: inhibitors of PGC1a acetylation signal, primary screen, cell-based, U2OS, AlphaScreen, inhibitor mode; AlphaScreen anti-acetyl-lysine; with virally co-expressed GCN5 acetyltransferase; inhibition, % at 15.6 µM; 350,000 tested, 0.17% active; AID 651687, 2012;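 active = every replicate shows inhibition of at least 40%; inconclusive = mean inhibition at least 40% but some replicate below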
DENV2 CPE: inhibitors of DENV2 cytopathic effect, primary screen, cell-based, plate reader, single concentration. DENV2-infected cells, cytopathic effect rescue. CPE inhibition, % at 9.99 µM. 350,000 tested, 1.7% active; in the data active = CPE inhibition above about 20%, passing the limit was not always enough; inconclusive = no clear call, values can overlap the other calls; tested in BHK-21 cells
PvdQ inh: P. aeruginosa PvdQ acylase inhibitors, primary screen, biochemical, fluorescence, plate reader and imaging, single point. inhibition, % at 10 µM. purified PvdQ acylase. PvdQ acylase [Pseudomonas aeruginosa LESB58]. AID 488965, 2010. 340,000 tested, 0.063% active; in the data active = inhibition above about 30%, passing the limit was not always enough; inconclusive = no clear call, values can overlap the other calls
A number is an active result; – = inactive; ? = inconclusive; · = no result given; ! = not active in a repeat.

SMILES | Statin myotox sup | miR-122 sensor | PGC1a acetyl inh | DENV2 CPE | PvdQ inh
C=CCOc1ccccc1CN1CCC(Cc2ccccc2)CC1 | – | – | – | 24 | –
CC(C)c1ccc(NC2CCCN(C(=O)c3cccc(N4CCNC4=O)c3)C2)cc1 (centres undefined) | – | – | – | 29 | –
Cc1noc(C)c1NC(=O)Nc1cccc2c1O[C@H](CN(C)Cc1ccc(-c3ccccc3)cc1)[C@@H](C)CN([C@@H](C)CO)C2=O | 98 | – | – | ? | ·
COc1ccc(NC(=O)N[C@H]2CC[C@@H](CCNC(=O)c3ccccc3F)O[C@@H]2CO)cc1 | – | · | – | – | ·
CCCN1C[C@@H](C)[C@H](OC)CN(C)C(=O)c2ccc(NC(=O)c3ccccn3)cc2OC[C@H]1C | – | – | – | · | ·
C[C@@H]1CN([C@@H](C)CO)C(=O)c2cc(NC(=O)Nc3ccc(C(F)(F)F)cc3)ccc2O[C@@H](C)CCCCO[C@H]1CN(C)Cc1ccc(Cl)c(Cl)c1 | – | – | – | 24 | ·
c1coc(CN2CNc3nc4ccccc4n3C2)c1 | · | · | · | – | –
CCOC(=O)C1=C(CSc2nc(-c3ccncc3)ccc2C#N)OC(N)=C(C#N)C1c1cccnc1 (centres undefined) | – | – | – | · | –
Cc1ccc(S(=O)(=O)N(C)C[C@H]2Oc3ccc(NC(=O)Cc4ccccc4)cc3CC(=O)N([C@@H](C)CO)C[C@@H]2C)cc1 | 85.5 | – | – | – | ·
CC(=O)Nc1ccc2c(c1)n(C)c(=O)n2C | – | · | – | · | –
O=C1c2ccccc2C(=O)N1CC1=CCS(=O)(=O)C1 | 112 | – | – | · | –
COc1ccc(NC(=O)c2cc(C3CCCCN3C(=O)c3cc(F)ccc3C)on2)c(C)c1 (centres undefined) | – | – | – | – | ·
C[C@H](CO)N1C[C@H](C)[C@@H](CN(C)C(=O)Nc2ccccc2)Oc2c(NS(=O)(=O)c3ccccc3)cccc2C1=O | – | – | – | 25! | –
C[C@@H]1CN([C@@H](C)CO)C(=O)c2cc(NC(=O)Cc3ccccc3)ccc2O[C@@H]1CN(C)Cc1ccc(C(=O)O)cc1 | – | – | – | – | ·
COC(=O)N1CCCCC1c1cc(C(=O)Nc2ccc(OC)cc2C)no1 (centres undefined) | – | – | – | 51 | ·
CN(C(=O)COC(=O)CSc1ccc([N+](=O)[O-])cc1)c1ccccc1 | – | – | – | 36 | –
Cc1noc(C)c1NC(=O)Nc1cccc2c1O[C@@H](CN(C)S(=O)(=O)c1ccc(F)cc1)[C@H](C)CN([C@H](C)CO)C2=O | – | – | – | – | ·
COCC(=O)Nc1ccc2c(c1)[C@@H]1C[C@@H](CC(=O)NCc3ccc(Cl)cc3)O[C@H](CO)[C@@H]1O2 | – | – | – | – | ·
O=C(Nc1ccccc1)N1CCCCN2[C@H](C1)[C@@H](c1ccc(-c3ccccc3F)cc1)[C@@H]2CO | · | – | – | 33.0 | ·
CCOC(=O)c1ccc(N2C(=O)CC(N3CCN(C/C=C/c4ccccc4)CC3)C2=O)cc1 (centres undefined) | 127.1 | – | – | · | –
C[C@@H]1CN([C@H](C)CO)C(=O)c2cc(NC(=O)Nc3ccc(C(F)(F)F)cc3)ccc2O[C@@H](C)CCCCO[C@H]1CN(C)Cc1ccc2c(c1)OCO2 | · | – | – | – | ·
CCc1noc(C)c1C(=O)NNC(=O)c1ccccc1 | – | – | – | – | –
CCOCC(=O)Nc1nc2ccc(C)cc2s1 | · | – | – | · | 32
CC(C)C#Cc1ccc([C@H]2[C@H]3CN(CC4CC4)CCCCN3[C@H]2CO)cc1 | · | – | – | – | ·
Cc1noc(C)c1S(=O)(=O)Nc1ccc2c(c1)C(=O)N([C@@H](C)CO)C[C@H](C)[C@@H](CN(C)S(=O)(=O)c1ccccc1)OCCCC[C@@H](C)O2 | · | – | – | – | ·
SMILES | Statin myotox sup | miR-122 sensor | PGC1a acetyl inh | DENV2 CPE | PvdQ inh
CC(=O)OCC(=O)[C@@]1(O)CC[C@H]2[C@@H]3CCC4=CC(=O)CC[C@]4(C)[C@H]3[C@@H](O)C[C@@]21C | – | – | – | – | –
CCC(=O)N1CC2(CCN(Cc3cccnc3)CC2)c2c(n(C)c3cc(OC)ccc23)[C@@H]1CO | · | · | – | – | ·
CCCn1c2c(c(O)c(C(=O)NC)c1=O)CCCC2 | 119 | – | – | · | –
COc1cccc(OC)c1OCCCSc1nc(C)cc(=O)[nH]1 | – | – | – | · | –
COc1ccc(NC(=O)N(C)C[C@H]2Oc3ncc(-c4cccnc4)cc3C(=O)N([C@@H](C)CO)C[C@@H]2C)cc1 | – | – | – | – | ·
Cc1ccc(S(=O)(=O)N(C)C[C@H]2OCCCC[C@@H](C)Oc3ccc(NS(=O)(=O)c4c(C)noc4C)cc3C(=O)N([C@H](C)CO)C[C@H]2C)cc1 | · | – | – | 20.6 | ·
C[C@@H]1CCCCO[C@@H](CN(C)Cc2ccccc2)[C@@H](C)CN([C@H](C)CO)C(=O)c2cc(NC(=O)c3ccccc3)ccc2O1 | · | – | – | 100.3 | ·
COc1ccc(S(=O)(=O)Nc2ccc3c(c2)C(=O)N([C@@H](C)CO)C[C@H](C)[C@@H](CN(C)Cc2ccccc2)OCCCC[C@@H](C)O3)cc1 | · | – | – | – | ·
CO[C@@H]1CN(C)C(=O)c2ccc(NC(=O)c3ccno3)cc2OC[C@H](C)NC[C@H]1C | · | · | · | – | ·
O=C(C(O)c1ccccc1)N1CCN(S(=O)(=O)c2ccc(F)c(F)c2)CC1 (centres undefined) | · | · | · | – | ·
C[C@H]1CN([C@@H](C)CO)C(=O)c2cc(NC(=O)Nc3ccc(F)cc3)ccc2O[C@H]1CN(C)C | – | – | – | – | ·
C[C@@H]1CCCCO[C@@H](CN(C)Cc2ccccc2)[C@H](C)CN([C@H](C)CO)C(=O)c2cc(NC(=O)c3ccccc3)ccc2O1 | · | – | – | 23.6 | ·
CC(=O)N1CCc2cc(S(=O)(=O)Nc3cccc(C(F)(F)F)c3)ccc21 | – | 100 | – | · | –
COc1ccc(CN(C)C[C@@H]2Oc3c(NC(=O)c4cnccn4)cccc3C(=O)N([C@@H](C)CO)C[C@H]2C)cc1 | – | – | – | – | ·
COc1ccc(CC(=O)NC(CC(=O)O)c2cccc([N+](=O)[O-])c2)cc1 (centres undefined) | 121.9 | – | – | – | –
O=C(O)CC1C(=O)OCN1C(=O)OCc1ccccc1 (centres undefined) | – | – | – | – | –
Cc1ccc(NS(=O)(=O)c2ccc(-c3ccc(=O)[nH]n3)o2)cc1Cl | 137 | – | – | – | –
Cc1noc(C)c1NC(=O)N(C)C[C@@H]1OCCCC[C@H](C)Oc2ccc(NS(=O)(=O)c3ccc(Cl)cc3)cc2C(=O)N([C@H](C)CO)C[C@@H]1C | · | – | – | 32 | ·
COc1ccccc1NC(=O)N[C@@H]1CC[C@@H](CCNS(=O)(=O)c2ccc(Cl)cc2)O[C@H]1CO | – | · | – | 20.3 | ·
COC(=O)c1cc(Br)c(=O)n(CCN(C(C)C)C(C)C)c1 | – | · | · | · | –
C[C@@H]1CCCCO[C@H](CN(C)S(=O)(=O)c2cn(C)cn2)[C@@H](C)CN([C@@H](C)CO)C(=O)c2cc(NS(=O)(=O)c3cn(C)cn3)ccc2O1 | · | – | – | – | ·

Screens (PubChem BioAssay)
